Shown are actives, neighbours in structure and some others; about 3.8% of the full set was active somewhere.
HepG2 tox: counter-screen for TGF-b inhibitors: cytotoxicity in HepG2 cells; HepG2 CAGA-GFP viability, ATP luminescence, 18 h; Potency, µM (series often up to 46.1 µM), without a hit: at the highest dose activity change, negative = cytotoxicity, usual class: cytotoxic; 410,000 tested, 0.76% active
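CellTiter-Glo luminescence gave cytotoxicity after 18 hours at 37 degrees C. The cells were HepG2 CAGA-GFP in 1% FBS DMEM, stimulated with 500 pg/mL TGF-beta after compound addition. %Activity was normalised to no-cell wells (complete cell-killing) and DMSO (no toxicity), and curves were fitted and classified.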
TGFb SMAD3 inh: TGF-b pathway inhibition. HepG2 CAGA-GFP TGF-b/SMAD3 reporter, GFP fluorescence, 18 h; TGF-beta stimulated, 500 pg/mL final. Potency, µM (highest dose often 46.1 µM), inactives show at the top dose activity, negative = inhibition, usual class: inhibitors. 410,000 tested, 1.2% active. AID 588855; further: on the % scale 0 is the no-effect control and ±100 the full control effect; nearly all actives have a fitted effect of over 65% in size
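First, reporter cells (HEPG2 CAGA-GFP) rested 2 h at 37 degrees C. Next, compounds were pinned in and TGF-beta added to 500 pg/mL final. After 18 h, GFP was imaged per cell and summed per well.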
Nrf2 inh: inhibitors of Nrf2 signaling; A549 ARE-Fluc reporter, luciferase luminescence, 18-24 h; Potency, µM (titrated, usually from 46 µM), for inactives: at the highest dose activity change, negative = inhibition, actives largely listed as inhibitors; 360,000 tested, 2.1% active; further: on the % scale 0 is the no-effect control and ±100 the full control effect; nearly all actives have a fitted effect of over 60% in size
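Concentration-response testing used A549 ARE_Fluc cells at 5000 cells/well. Following an 18-24 h compound incubation, viability was read by fluorescence (Ex 405/Em 525) and luciferase output by luminescence.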
ATXN2 expr inh: ATXN2 expression inhibition; AID 1745845; HEK-293 ATXN2-luciferase reporter, luminescence, 24 h; 360,000 tested, 0.72% active; Potency, µM (doses to about 57 µM), for the others: at the highest dose activity change, negative = inhibition, hits mostly inhibitors; further: on the % scale 0 is the no-effect control and ±100 the full control effect; nearly all actives have a fitted effect of over 55% in size
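qHTS (up to 57 uM final) was run with 24 h compound exposure of reporter cells at 37 °C. Each well was multiplexed: SteadyGlo luminescence measured ATXN2-luciferase expression after a fluorogenic Gly-Phe-AFC viability readout (25 uM final).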
A549 tox: A549 cytotoxicity, counter-screen for Nrf2 inhibitors; A549 ARE-Fluc cells, CellTiter-Fluor viability, 18-24 h; Potency, µM (highest dose often 46 µM), for inactives: at the top dose activity change, negative = cytotoxicity, most hits filed as inhibitors; 390,000 tested, 0.16% active; AID 504648; further: on the % scale 0 is the no-effect control and ±100 the full control effect
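A549 ARE_Fluc cells in 5% FBS OPTI-MEM were exposed to compounds in concentration-response for 18-24 h at 37 deg C. Viability was read by CellTiter-Fluor fluorescence (Ex 405/Em 525) after 30 min, before the luciferase read.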
S2 tox: reduces viability in counter-screen for ATXN expression inhibitors; 400,000 tested, 0.49% active; Potency, µM (doses to about 56.7 µM), hits mostly cytotoxic; AID 651635; S2 cells (HEK-293 line with an ATXN2-luciferase reporter) viability, CellTiter-Fluor protease fluorescence, 24 h; further: nearly all actives have a fitted effect of over 40% in size
The depositor's hits bear a star; i = inactive; ? = inconclusive; . = not tested or not shown; ! = not active in a repeat; [ ] = dose if it differs, or a comment. The call rests on the fitted dose curve; in most records, active means well fitted curve in the direction sought with a large enough effect; inconclusive means small, poorly fitted or top-dose-only effect, or another doubt; inactive means no such curve, though single readings can be large; an effect the other way counts as inactive or inconclusive. Potency means the concentration at half of the fitted maximal effect.

SMILES | HepG2 tox | TGFb SMAD3 inh | Nrf2 inh | ATXN2 expr inh | A549 tox | S2 tox
Cc1ccc(S(=O)(=O)/C(C#N)=C/c2c[nH]c3ccccc23)cc1 | -30% | ? | 16µM* | -1% | -23% | i
COc1ccc(-c2nnc3c4ccccc4c(-c4ccccc4)nn23)cc1 | 3% | -18% | 5% | . | -2% | .
O=C(CCCN1C(=O)/C(=C/c2ccccc2)SC1=S)Nc1cccc(O)c1 | -67% | 14µM* | 8% | . | 12% | ?
OC1CCN(c2c3c(nc4cc(-c5cccc(F)c5)nn24)CCCC3)CC1 | -21% | -17% | 23µM* | 22% | ? | i
COc1ccc(-c2nc3sc(CCNC(=O)C(=O)Nc4ccccc4C#N)c(C)n3n2)cc1 | 9% | -2% | . | . | -2% | .
COc1cccc(C(=O)Nc2nc(-c3nnn(-c4cc(C)ccc4C)c3C)ns2)c1 | -12% | -15% | ? | 8% | -19% | i
COc1cc2sc(-c3ccccc3OC)c(-c3ccc(OCCN4CCCCC4)cc3)c2cc1OC | 16µM* | ? | -30% | ? | ? | 25µM*
C(=N\Nc1ccc2ccccc2n1)/c1ccc2c(c1)OCCO2 | -65% | 16µM* | ? | ? | -6% | ?
CC(C)CN1CN(Cc2ccccc2)CNC1=S | 10% | 3% | 3% | -17% | 9% | i
CNC(=O)c1ccc(N2C(=S)N(c3cnc(C#N)c(C(F)(F)F)c3)C(=O)C23CCC3)cc1F | . | . | . | 14µM* | . | .
COc1cccc(N2CCN(C(=O)C3CCC(CNS(=O)(=O)c4ccc(Br)s4)CC3)CC2)c1 (stereo not given) | -22% | ? | 16µM* | -21% | -20% | i
O=[N+]([O-])c1ccc(N2CCCCC2)cc1NCCOc1ccccc1 | 4% | -13% | 9% | 21% | 0% | i
O=C(Nc1ccncc1)C1CCN(S(=O)(=O)c2cccc(C(F)(F)F)c2)CC1 | -13% | -17% | 16µM* | 5% | -4% | i
COc1cccc(N2CCN(C(=O)CN(C)S(=O)(=O)c3ccc4c(c3)c(=O)n(C)c(=O)n4C)CC2)c1 | -3% | -13% | -28% | 0% | -1% | i
COc1ccc(-n2nc(C(=O)NCC(=O)NC3CCCCC3)c3ccccc3c2=O)cc1 | 1% | 2% | 4% | -12% | -1% | i
CCOC(=O)N1CCC(n2c(SCC(=O)NCCc3ccc(S(N)(=O)=O)cc3)nc3ccccc3c2=O)CC1 | -11% | -10% | 6% | -19% | 0% | i
Cc1nc2nc(-c3ccccc3)cn2nc1C | -46% | 1% | -30% | 16µM* | ? | .
CCC(=O)N1CCc2cc(S(=O)(=O)CCC(=O)N3CCN(c4cccc(Cl)c4)CC3)ccc21 | -14% | ? | 23µM* | -8% | -3% | ?
CCN(Cc1ccccc1)S(=O)(=O)c1ccc(C(=O)Nc2nnc(C3CC3)o2)cc1 | -34% | -12% | 8.2µM* | 20µM* | -19% | i
OC(c1ccc(F)c(F)c1)c1nc(-c2cccc(C(F)(F)F)c2)cs1 (stereo not given) | 20µM* | ? | . | -24% | . | ?
COc1cccc(NC(=S)NNC(=O)c2ccccc2OC(F)F)c1 | -18% | -5% | ? | 17% | -1% | i
CC1CN(S(=O)(=O)c2cccc(C(=O)Nc3ccc4c(c3)CCC4)c2)CC(C)O1 (stereo not given) | 11% | -23% | 23µM* | 7% | -16% | i
COc1ccc(-c2nnc(NC(=O)c3ccc(S(=O)(=O)N4CCCc5ccccc54)cc3)o2)cc1 | -3% | ? | 14µM* | ? | ? | i
Cn1cnnc1SCC(=O)NNC(=O)c1ccc(Cl)cc1 | 0% | 3% | 2% | -5% | 10% | i
COc1cccc(NC(=O)C2(C)CCN2C(=O)Cc2cccc3ccccc23)c1 (stereo not given) | -12% | 17% | . | -14% | . | ?
SMILES | HepG2 tox | TGFb SMAD3 inh | Nrf2 inh | ATXN2 expr inh | A549 tox | S2 tox
COc1ccc(OC)c(NC(=O)C(C)n2nc(C)c3c(C)n(-c4ccccc4)nc3c2=O)c1 (stereo not given) | -22% | -8% | -14% | -20% | 7% | i
O=C(CCCCn1c(=O)c2ccccc2n(CC(=O)Nc2ccccc2)c1=O)NCc1ccccc1Cl | -7% | 0% | -7% | 0% | -1% | i
CCN1CCN(Cc2ccc(NC(=O)c3cc(NC(=O)c4cnnc5ccccc45)cc(OC)c3)cc2C(F)(F)F)CC1 | 18µM*! | ? | -17% | ? | -7% | ?
CCOCCc1nn2c(=O)cc(COC(=O)Cc3ccccc3)nc2s1 | -22% | 6% | ? | 12% | 9% | i
CSc1nc(N)nc(SCC(=O)Nc2ccc(Cl)cc2)c1C#N | -51% | ? | 15µM* | 1% | ? | i
O=[N+]([O-])c1cc(C(F)(F)F)cc([N+](=O)[O-])c1NCCNC(=S)Nc1cccc(F)c1 | -126% | 11µM* | ? | ? | ? | ?
COc1ccc(-n2nc(C(=O)N3CCN(c4cccc(C(F)(F)F)c4)CC3)c3c4ccccc4n(C)c3c2=O)cc1Cl | 7% | 9% | 22% | -4% | 12% | i
CSc1oc(-c2ccc(F)cc2)nc1S(=O)(=O)c1ccccc1 | 10% | -2% | 15% | 0% | 11% | i
Nc1cccc(S(=O)(=O)N2CCCN(S(=O)(=O)c3ccc4c(c3)OCCO4)CC2)c1 | . | . | -3% | -10% | -1% | .
CCCCCCN1C[C@H](n2cc(COC(=O)c3ccccc3)nn2)[C@@H](O)C[C@@H]1c1ccc(C)cc1 | 10µM* | ? | . | ? | . | ?
CNS(=O)(=O)c1cn(CC(=O)NCc2ccc(N(C)C)cc2)cc1S(=O)(=O)NC | 1% | 0% | 8% | -1% | -1% | i
COc1cccc(C(=O)CC2(O)C(=O)Nc3ccc(Cl)cc32)c1 (stereo not given) | -15% | ? | -26% | 1% | -4% | i
Cc1ccc(NC2=C(c3ccc(C(F)(F)F)cc3)C(=O)c3ccccc32)cc1C | 13µM* | 0% | ? | 62% | 2% | i
Cc1ccccc1NC(=S)N=Nc1c(O)n(C)c2ccc(S(=O)(=O)N3CCOCC3)cc12 | -36% | 5.6µM* | ? | -39% | ? | i
CC(C)N1CCc2c(sc(NC(=O)c3ccco3)c2C(N)=O)C1 | 8% | 0% | 11% | 5% | -19% | i
CC1C(c2ccccc2)N(C)C(c2ccccc2)C(C)C1(O)C#Cc1ccccc1 (stereo not given) | -31% | 11µM* | -15% | -30% | 0% | ?
COc1cc2c3nnc(-c4ccc(F)cc4)c-3cn(Cc3ccccc3)c2cc1OC | -112% | 71% | 1% | 16µM* | 7% | i
NS(=O)(=O)c1ccc(N2N=C(c3ccccc3)CC2c2ccc(Br)cc2)cc1 (stereo not given) | 28µM* | ? | . | ? | . | ?
Fc1ccc(CNC(=S)Nc2ccc(Cl)cc2)cc1 | -42% | ? | ? | -16% | -9% | i
